mIDH1 inhibitor: human IDH1 R132H inhibition; O75874; IDH1-R132H enzyme, NADPH consumption, diaphorase/resazurin fluorescence; Potency, µM (top dose mostly 76.6 µM), without a hit: at the highest dose activity change, negative = inhibition, actives largely listed as inhibitors; 390,000 tested, 0.093% active; AID 602179; also: % is scaled to controls: 0 for no effect and ±100 for the full control effect; nearly all actives have a fitted effect of over 65% in size
Target sequence (O75874 whole entry R132H, stated change not applied): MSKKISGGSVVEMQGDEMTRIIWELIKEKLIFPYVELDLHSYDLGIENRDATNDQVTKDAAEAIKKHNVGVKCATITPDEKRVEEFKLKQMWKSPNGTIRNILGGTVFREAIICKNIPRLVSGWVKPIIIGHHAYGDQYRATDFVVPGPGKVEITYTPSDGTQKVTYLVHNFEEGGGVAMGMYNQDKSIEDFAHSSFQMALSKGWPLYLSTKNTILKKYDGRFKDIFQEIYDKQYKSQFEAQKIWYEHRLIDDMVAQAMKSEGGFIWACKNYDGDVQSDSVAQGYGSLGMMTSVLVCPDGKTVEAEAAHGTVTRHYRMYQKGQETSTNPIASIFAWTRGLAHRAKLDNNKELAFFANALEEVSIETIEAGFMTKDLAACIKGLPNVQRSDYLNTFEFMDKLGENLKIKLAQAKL
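IDH1-R132H (0.5 ug/mL) preincubated 30 min with compound, then NADPH (0.016 mM) and alpha-KG (2 mM) added; 80 min at RT, pH 7.5. Remaining NADPH coupled via diaphorase/resazurin to fluorescence (540/590 nm); concentration-response curves normalized to no-enzyme control.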
Nrf2 ARE act: Nrf2 pathway activation | AREc32 ARE-luciferase reporter (MCF7-derived line), luminescence, 24 h | Potency, µM (series often up to 46.1 µM), for the others: top-dose activation, actives largely listed as activators | 410,000 tested, 0.31% active; also: % of control where 0% means no effect; nearly all actives have a fitted effect of over 65% in size
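ARE-driven firefly luciferase activity in AREc32 cells measured after a 24 hr compound exposure at 37 deg C, using Steady-Glo reagent and a 30 min room-temperature hold.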
ELG1 DNA repair: ELG1-dependent DNA repair inhibition; HEK293T ELG1-luciferase reporter, luminescence, 16 h; DNA damage induced by 5-fluorouridine; 330,000 tested, 2.3% active; Potency, µM (top dose mostly 46.1 µM), inactives show at the top dose activity change, negative = inhibition, hits mostly inhibitors; also: % is scaled to controls: 0 for no effect and ±100 for the full control effect; nearly all actives have a fitted effect of over 55% in size
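HEK293T cells expressing luciferase-tagged ELG1 (2,000/well) received 5-Fluorouridine plus compound or DMSO for 16 hr at 37 °C. Luciferase was read by ONE-Glo luminescence after 30 min at room temperature.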
Nrf2 block: Nrf2 pathway inhibition. Potency, µM (top dose mostly 46 µM), for the others: at the top dose activity change, negative = inhibition, most hits filed as inhibitors. AID 504444. 360,000 tested, 2.1% active. A549 ARE-Fluc reporter, luciferase luminescence, 18-24 h; also: % is scaled to controls: 0 for no effect and ±100 for the full control effect; nearly all actives have a fitted effect of over 60% in size
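A549 ARE_Fluc cells (5000/well, 5% FBS OPTI-MEM) pre-incubated 2 h, then treated with compounds 18-24 h at 37C/5% CO2 in concentration-response. CellTiter-Fluor viability read first; BugLite luciferase luminescence after 15 min at room temperature gives Nrf2 activity.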
A549 viability: counter-screen for Nrf2 inhibitors: cytotoxicity in A549 cells; 390,000 tested, 0.16% active; Potency, µM (titrated, usually from 46 µM), for the others: at the top dose activity change, negative = cytotoxicity, actives largely listed as inhibitors; A549 ARE-Fluc cells, CellTiter-Fluor viability, 18-24 h; also: % is scaled to controls: 0 for no effect and ±100 for the full control effect
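A549 ARE-Fluc cells in 5% FBS OPTI-MEM, 5000 cells/well, rested 2 h then exposed to compounds in concentration-response for 18-24 h at 37 °C. Viability by CellTiter-Fluor fluorescence (Ex 405/Em 525) after 30 min; luciferase luminescence (BugLite, 15 min, RT) read afterwards.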
An asterisk follows results filed as active; [ ] = dose if it differs, or a comment. An excerpt weighted towards active compounds, which were near 3.8% of everything screened. Calls follow the shape of the dose curve; as a rule, active = well fitted curve in the direction sought with a large enough effect; inconclusive = small, poorly fitted or top-dose-only effect, or another doubt; inactive = no such curve, though single readings can be large; an effect the other way counts as inactive or inconclusive. Potency is read from the fitted curve at half-maximal effect.

Screening CCC(=O)NC(c1cccs1)c1cc([N+](=O)[O-])c2cccnc2c1OC (stereo not drawn) returned Nrf2 ARE act 0%.
N#CC(C(=S)Nc1ccccc1)c1nc2ccccc2[nH]1 (stereo not drawn) was read as mIDH1 inhibitor -3%, Nrf2 ARE act 21%, ELG1 DNA repair 13µM*, Nrf2 block -7% and A549 viability 4%.
O=C(Nc1nc(-c2ccc3c(c2)OCCO3)cs1)C1CC(=O)N(c2ccc3c(c2)OCCO3)C1 (stereo not drawn) was read as Nrf2 block inconclusive and A549 viability 0%.
Screening O=C1CN(C(=O)CSc2nc(-c3ccc(Cl)cc3)cs2)c2ccccc2N1 returned mIDH1 inhibitor 3%, Nrf2 ARE act 4%, ELG1 DNA repair inconclusive, Nrf2 block 23µM* and A549 viability 1%.
For Cc1cccc(-c2cc(C(=O)N3CCCc4ccccc43)c3ccccc3n2)c1 the results were mIDH1 inhibitor 2%, Nrf2 ARE act 3%, ELG1 DNA repair 7.3µM*, Nrf2 block inconclusive and A549 viability 2%.
`CCOc1ccccc1N1CCN(S(=O)(=O)c2ccc(C3CCCCC3)cc2)CC1` gave mIDH1 inhibitor 1%, Nrf2 ARE act 0%, Nrf2 block 5%[9.27 µM] and A549 viability 0%.
Screening Cc1cccc(C(=O)OCC(=O)c2c(N)n(CC(C)C)c(=O)n(C)c2=O)c1O returned mIDH1 inhibitor -3%, Nrf2 ARE act 0%, ELG1 DNA repair inconclusive, Nrf2 block 18µM* and A549 viability -15%.
Screening CSc1nc(-c2ccc(C)cc2)[nH]c1S(=O)(=O)c1ccccc1 returned mIDH1 inhibitor 7%, Nrf2 ARE act 3%, ELG1 DNA repair inconclusive, Nrf2 block 18µM* and A549 viability -11%.
Cn1nnnc1Sc1ncnc2scc(-c3cccc(Br)c3)c12 was read as Nrf2 ARE act 12%, ELG1 DNA repair 13µM*, Nrf2 block 23µM* and A549 viability -26%.
Screening O=C(CSc1nccn1Cc1ccccc1)Nc1ccc2c(c1)OCO2 returned mIDH1 inhibitor -12%, Nrf2 ARE act 5% and A549 viability 1%.
`Cn1c(=O)c2c(nc(NCCCO)n2C/C=C/c2ccccc2)n(C)c1=O` gave mIDH1 inhibitor 13%, Nrf2 ARE act 3%, ELG1 DNA repair 12µM* and A549 viability -3%.
`CN(C)C1=NCCN1CCc1ccc(F)cc1` gave mIDH1 inhibitor -4%, Nrf2 ARE act 0%, ELG1 DNA repair 15%, Nrf2 block 7% and A549 viability 0%.
`C=Cc1cc(F)c(S(=O)(=O)N2CCN(S(=O)(=O)c3ccc4c(c3)OCCO4)CC2)cc1F` gave Nrf2 block -20% and A549 viability 1%.
COC(=O)CCNC(=O)Cc1c(C)n(C(=O)c2ccc(Cl)cc2)c2ccc(OC)cc12 was read as mIDH1 inhibitor 8%, Nrf2 ARE act 0%, ELG1 DNA repair 1%, Nrf2 block 0% and A549 viability 0%.
Screening FC(F)Sc1ccc(-n2c(-c3ccc(Cl)cc3)c[n+]3c2CCC3)cc1 returned mIDH1 inhibitor -6%, Nrf2 ARE act -1%, ELG1 DNA repair inconclusive, Nrf2 block 15% and A549 viability 9%.
Nc1c(Cl)ncnc1NCCc1ccc(O)cc1 was read as mIDH1 inhibitor -13%, Nrf2 ARE act 0%, ELG1 DNA repair 10µM*, Nrf2 block 5.8µM* and A549 viability -19%.
For S=c1[nH]nc(-c2cc(-c3ccccc3)n[nH]2)n1/N=C/C(Br)=C/c1ccccc1 the results were mIDH1 inhibitor inconclusive, Nrf2 ARE act inconclusive, ELG1 DNA repair inconclusive, Nrf2 block 23µM* and A549 viability inconclusive.
Screening N/C(=N\OC(=O)c1cccc2ccccc12)c1cccnc1 returned mIDH1 inhibitor 7%, Nrf2 ARE act 2µM*, ELG1 DNA repair inconclusive, Nrf2 block inconclusive and A549 viability -1%.
`COc1ccc2cc3c(N)nn(C(=O)Cc4ccc(Cl)cc4)c3nc2c1` gave mIDH1 inhibitor 12%, Nrf2 ARE act -1%, ELG1 DNA repair inconclusive, Nrf2 block 5% and A549 viability 2%.
Cc1cccc(-n2cnc3c(c2=O)c2nc4ccccc4nc2n3Cc2ccco2)c1 was read as mIDH1 inhibitor 5%, Nrf2 ARE act 0%, ELG1 DNA repair 18µM* and A549 viability -1%.
`O=S(=O)(Nc1cc(Sc2ncn[nH]2)c(O)c2ccccc12)c1ccccc1` gave mIDH1 inhibitor 24%, Nrf2 ARE act -3%, ELG1 DNA repair 23µM*, Nrf2 block inconclusive and A549 viability inconclusive.
For COc1ccc(NC(=O)CSc2nc(-c3ccc(OC)c(OC)c3)[nH]c2-c2ccc(C)cc2)cc1 the results were mIDH1 inhibitor -1%, Nrf2 ARE act 8%, Nrf2 block -4% and A549 viability -11%.
CCOC(=O)C(=Cc1ccc(-n2cncn2)cc1)C(=O)OCC was read as mIDH1 inhibitor 2%, Nrf2 ARE act inconclusive, ELG1 DNA repair 18µM*, Nrf2 block 18µM* and A549 viability inconclusive.
For Cc1ccc(C)c(N2CCN(C(=O)CCS(=O)(=O)c3cc(Br)cc4c3N(C(=O)C3CC3)CC4)CC2)c1 the results were mIDH1 inhibitor -6%, Nrf2 ARE act 0%, Nrf2 block -22% and A549 viability 0%.
`CCOC(=O)c1csc(-c2ccc(OC)c(OC)c2)n1` gave mIDH1 inhibitor 5%, Nrf2 ARE act 0%, ELG1 DNA repair inconclusive, Nrf2 block 14% and A549 viability -7%.
c1ccc(CNc2ncnc3sccc23)cc1 was read as mIDH1 inhibitor -1%, Nrf2 ARE act 4%, ELG1 DNA repair -11%, Nrf2 block 10% and A549 viability -6%.
C/C(=N\NC(=O)c1c(Cl)c(C)nn1C)c1ccc(NC(=O)c2ccncc2)cc1 was read as mIDH1 inhibitor 0%, Nrf2 ARE act -1%, ELG1 DNA repair inconclusive, Nrf2 block -18% and A549 viability 3%.
Cc1ccc(-c2[nH]ncc2CNCc2ccc(CN(C)C)cc2)cc1 was read as Nrf2 block 5% and A549 viability inconclusive.
`COc1cc2c(cc1OC)CN(C(=O)/C=C/c1ccccc1[N+](=O)[O-])CC2` gave mIDH1 inhibitor 3%, Nrf2 ARE act 7%, ELG1 DNA repair 13µM*, Nrf2 block inconclusive and A549 viability -2%.
COc1ccc(-c2csc3ncnc(N4CCN(S(=O)(=O)c5ccc(C)cc5)CC4)c23)cc1 was read as mIDH1 inhibitor -10%, Nrf2 ARE act 1%, ELG1 DNA repair 21µM*, Nrf2 block inconclusive and A549 viability -8%.
